# Data as given in PubChem BioAssay (EPA / NIEHS).
# Inconclusive results are not listed. The source made the active and inactive calls. How the source made its calls: active means hit-call score of the fitted dose curve at least 0.9, where 1 is the maximum; inconclusive means response in the unintended direction; inactive means score below 0.9.
# Legend:
# AR (gene 367) = AR (gene 367) (UniProt P10275); test: ACEA_AR_antagonist_80hr: ACEA Biosciences xCELLigence Real-Time Cell Analysis on Androgen Receptor Antagonism for Proliferation (AID 2283787);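 further: 22Rv1 human prostate cancer cells with growth followed by electrical impedance; hits lower the impedance growth signal relative to DMSO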
# AR (gene 367), sequence (P10275 whole entry, looked up): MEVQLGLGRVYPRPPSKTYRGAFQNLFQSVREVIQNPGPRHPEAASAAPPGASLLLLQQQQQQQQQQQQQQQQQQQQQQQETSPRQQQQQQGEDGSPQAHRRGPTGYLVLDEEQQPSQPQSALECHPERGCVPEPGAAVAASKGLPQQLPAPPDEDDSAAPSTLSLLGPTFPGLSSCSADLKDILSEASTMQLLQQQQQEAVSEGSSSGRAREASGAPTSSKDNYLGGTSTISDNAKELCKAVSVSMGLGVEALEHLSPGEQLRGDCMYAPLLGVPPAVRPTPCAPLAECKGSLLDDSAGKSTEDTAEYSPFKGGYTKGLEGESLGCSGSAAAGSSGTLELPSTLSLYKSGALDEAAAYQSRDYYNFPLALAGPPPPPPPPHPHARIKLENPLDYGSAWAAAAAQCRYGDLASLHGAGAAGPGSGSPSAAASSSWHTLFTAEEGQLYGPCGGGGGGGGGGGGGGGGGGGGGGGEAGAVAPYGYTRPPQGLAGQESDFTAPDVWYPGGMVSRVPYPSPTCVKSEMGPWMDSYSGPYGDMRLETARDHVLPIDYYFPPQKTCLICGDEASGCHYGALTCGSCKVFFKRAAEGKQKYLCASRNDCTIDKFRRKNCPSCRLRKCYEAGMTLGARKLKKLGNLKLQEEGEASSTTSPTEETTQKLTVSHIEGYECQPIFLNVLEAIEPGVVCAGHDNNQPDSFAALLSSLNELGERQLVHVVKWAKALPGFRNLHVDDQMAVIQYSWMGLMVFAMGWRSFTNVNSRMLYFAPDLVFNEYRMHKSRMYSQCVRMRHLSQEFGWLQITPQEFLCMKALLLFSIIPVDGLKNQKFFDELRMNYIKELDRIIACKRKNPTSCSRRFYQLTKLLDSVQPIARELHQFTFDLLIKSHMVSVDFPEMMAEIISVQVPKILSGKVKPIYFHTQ
# Outline: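 22Rv1 cells in assay medium, growth tracked by electrical impedance; compounds eight-point 1:4 dilutions from 100 uM final, duplicate plates. Endpoint at 80 h; loss of signal versus DMSO.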
# [1] = molecular target: Estrogen receptor beta (Homo sapiens) (UniProt Q92731); test: ATG_hERb_XSP1: Attagene TRANS-FACTORIAL Multi-Species (XSP1) HepG2 Assay for human Estrogen Receptor (ESR2) (AID 2283788)
# Estrogen receptor beta (Homo sapiens), sequence (Q92731 whole entry, looked up, the tested form may be a part): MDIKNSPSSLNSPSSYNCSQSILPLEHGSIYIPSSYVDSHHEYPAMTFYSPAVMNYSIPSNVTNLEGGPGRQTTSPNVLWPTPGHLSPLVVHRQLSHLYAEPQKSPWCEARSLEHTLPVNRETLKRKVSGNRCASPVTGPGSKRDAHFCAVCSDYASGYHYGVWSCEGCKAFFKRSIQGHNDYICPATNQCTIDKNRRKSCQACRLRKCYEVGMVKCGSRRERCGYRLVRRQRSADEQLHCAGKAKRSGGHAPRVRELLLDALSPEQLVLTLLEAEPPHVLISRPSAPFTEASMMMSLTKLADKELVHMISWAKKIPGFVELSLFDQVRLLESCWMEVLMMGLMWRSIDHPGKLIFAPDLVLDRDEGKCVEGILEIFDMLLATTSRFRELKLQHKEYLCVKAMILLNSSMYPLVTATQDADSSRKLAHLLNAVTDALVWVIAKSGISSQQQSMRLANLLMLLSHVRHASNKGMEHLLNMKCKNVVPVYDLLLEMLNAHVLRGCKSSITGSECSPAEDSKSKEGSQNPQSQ
# Outline: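 HepG2 cells transiently transfected with GAL4-UAS multiplexed reporter units, 3 nM 6-alpha-fluorotestosterone present; 24 h exposure. Reporter mRNA measured by RT-PCR, fluorescent labelling and capillary electrophoresis; gain of signal fitted against DMSO.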
# [2] = ATG_M_06_XSP1: Attagene TRANS-FACTORIAL Multi-Species (XSP1) HepG2 Assay for M06 Transcription Factor (Internal Marker) (AID 2283790)
# Outline: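 Transfected HepG2 multi-reporter system treated 24 h in the presence of 3 nM 6-alpha-fluorotestosterone. The M06 internal marker transcript was quantified by RT-PCR with capillary electrophoresis as a background control, and gain of signal was scored versus DMSO.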
# [3] = ATG_M_61_XSP1: Attagene TRANS-FACTORIAL Multi-Species (XSP1) HepG2 Assay for M61 Transcription Factor (Internal Marker) (AID 2283797)
# Outline: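 HepG2 cells transiently transfected with multiplexed GAL4-driven reporter units, dosed 24 h with 3 nM 6-alpha-fluorotestosterone present. Reporter mRNA quantified by RT-PCR, 6-FAM labelling, HpaI digestion and capillary electrophoresis; internal-marker background control, gain of signal versus DMSO.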
# [4] = ATG_M_19_XSP1: Attagene TRANS-FACTORIAL Multi-Species (XSP1) HepG2 Assay for M19 Transcription Factor (Internal Marker) (AID 2283798)
# Outline: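 HepG2 cells transiently transfected with multiplexed GAL4-UAS reporter units, dosed 24 h with 3 nM 6-alpha-fluorotestosterone present for partial AR stimulation. Reporter mRNA measured by RT-PCR with capillary electrophoresis; gain-of-signal fitted relative to DMSO.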
# [5] = ATG_M_32_XSP1: Attagene TRANS-FACTORIAL Multi-Species (XSP1) HepG2 Assay for M32 Transcription Factor (Internal Marker) (AID 2283799)
# Outline: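 HepG2 cells transiently transfected with multi-species TRANS reporter units, dosed 24 h with 3 nM 6-alpha-fluorotestosterone present. Internal-marker reporter mRNA quantified by RT-PCR and capillary electrophoresis; positive-direction fit versus DMSO.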
# [6] = system: zebrafish Peroxisome Proliferator-activated Receptor gamma (PPARg), gene 557037; test: ATG_zfPPARg_XSP1: Attagene TRANS-FACTORIAL Multi-Species (XSP1) HepG2 Assay for zebrafish Peroxisome Proliferator-activated Receptor gamma (PPARg) (AID 2283801)
# Procedure: ATG_XSP1_multi-species_TRANS is a cell-based, multiplexed assay created by modifying the existing Attagene TRANS-FACTORIAL system to include a panel of nuclear receptors from some or all the following species: human (Homo sapiens), mouse (Mus musculus), frog (Xenopus laevis), zebrafish (Danio rerio), chicken (Gallus gallus), and turtle (Chrysemys picta). The ECOTOX-FACTORIAL format uses HepG2, a human liver cell line, with measurements taken at 24 hours after chemical dosing in a 24-well plate. Xsp1 included 3 nM 6-alpha-fluorotestosterone to partially stimulate the androgen receptor.ATG_zfPPARg_XSP1 is one of 29 assay components measured or calculated from the ATG_XSP1_multi-species_TRANS assay. It is designed to make measurements of mRNA induction, a form of inducible reporter, as detected with fluorescence intensity signals by Reverse transcription polymerase chain reaction (RT-PCR) and Capillary electrophoresis technology.The assay endpoint ATG_zfPPARg_XSP1 was analyzed in the positive analysis fitting direction relative to DMSO as the negative control and baseline of activity. Using a type of inducible reporter, measures of mRNA for gain-of-signal activity can be used to understand the reporter gene at the transcription factor-level as they relate to the gene PPARg. Furthermore, this assay endpoint can be referred to as a primary readout, because this assay has produced multiple assay endpoints where this one serves a reporter gene function. To generalize the intended target to other relatable targets, this assay endpoint is annotated to the nuclear receptor intended target family, where the subfamily is non-steroidal.
# Human liver HepG2 cells are transiently transfected with multiple reporter transcription units (MRTUs) in 6-well plates using FuGene 6 reagent (Roche; 3 ml FuGene/1 mg DNA). The MRTU constructs are regulated by a cis-regulating element (promoter). […] A major difference between the CIS and TRANS system is that in CIS activities of endogenous TFs are measured, whereas the TRANS assay evaluates changes in activities of exogenous, chimeric NR-Gal4 proteins. […] At the end of 24 hour incubation, total RNA was isolated using TriZol reagent (Invitrogen). The isolated RNA is then reverse-transcribed using oligo(dT) primer and Mo-MLV reverse transcriptase (Invitrogen) with DNAse I (Ambion) treatment for 30 min. […] The fragments were purified using Qiaquick PCR columns (Qiagen), analyzed on an ABI 3130xL genetic analyzer (Applied Biosystems) with peak positions identified by using a set of X-rhodamine (ROX)-labeled MapMarker1000 molecular weight standards (BioVentures). […]
# [7] = molecular target: mouse Peroxisome Proliferator-activated Receptor gamma (PPARg), Pparg (gene 19016) (UniProt P37238); test: ATG_mPPARg_XSP1: Attagene TRANS-FACTORIAL Multi-Species (XSP1) HepG2 Assay for mouse Peroxisome Proliferator-activated Receptor gamma (PPARg) (AID 2283802)
# mouse Peroxisome Proliferator-activated Receptor gamma (PPARg), Pparg (gene 19016), sequence (P37238 whole entry, looked up, the tested form may be a part): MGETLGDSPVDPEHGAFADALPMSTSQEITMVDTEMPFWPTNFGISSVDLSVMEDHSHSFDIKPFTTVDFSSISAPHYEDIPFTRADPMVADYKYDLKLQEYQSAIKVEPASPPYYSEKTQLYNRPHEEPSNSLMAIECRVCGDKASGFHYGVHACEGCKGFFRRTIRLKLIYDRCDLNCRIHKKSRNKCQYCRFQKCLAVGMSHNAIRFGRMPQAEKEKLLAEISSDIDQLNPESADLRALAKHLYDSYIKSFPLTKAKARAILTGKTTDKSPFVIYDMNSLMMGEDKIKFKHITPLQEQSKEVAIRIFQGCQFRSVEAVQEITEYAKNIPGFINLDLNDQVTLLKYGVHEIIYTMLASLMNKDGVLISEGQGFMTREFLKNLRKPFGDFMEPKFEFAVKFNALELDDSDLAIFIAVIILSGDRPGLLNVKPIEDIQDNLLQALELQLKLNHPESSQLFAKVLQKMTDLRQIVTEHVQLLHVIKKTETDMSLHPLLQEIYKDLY
# Outline: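 HepG2 cells transiently transfected with GAL4-UAS reporter units driven by mouse PPARg–GAL4 chimera; 3 nM 6-alpha-fluorotestosterone present. After 24 h dosing, reporter mRNA quantified by RT-PCR, fluorescent labelling and capillary electrophoresis; gain of signal versus DMSO.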
# [8] = molecular target: Peroxisome proliferator-activated receptor gamma (Homo sapiens) (UniProt P37231); test: ATG_hPPARg_XSP1: Attagene TRANS-FACTORIAL Multi-Species (XSP1) HepG2 Assay for human Peroxisome Proliferator-activated Receptor gamma (PPARg) (AID 2283800)
# Peroxisome proliferator-activated receptor gamma (Homo sapiens), sequence (P37231 whole entry, looked up, the tested form may be a part): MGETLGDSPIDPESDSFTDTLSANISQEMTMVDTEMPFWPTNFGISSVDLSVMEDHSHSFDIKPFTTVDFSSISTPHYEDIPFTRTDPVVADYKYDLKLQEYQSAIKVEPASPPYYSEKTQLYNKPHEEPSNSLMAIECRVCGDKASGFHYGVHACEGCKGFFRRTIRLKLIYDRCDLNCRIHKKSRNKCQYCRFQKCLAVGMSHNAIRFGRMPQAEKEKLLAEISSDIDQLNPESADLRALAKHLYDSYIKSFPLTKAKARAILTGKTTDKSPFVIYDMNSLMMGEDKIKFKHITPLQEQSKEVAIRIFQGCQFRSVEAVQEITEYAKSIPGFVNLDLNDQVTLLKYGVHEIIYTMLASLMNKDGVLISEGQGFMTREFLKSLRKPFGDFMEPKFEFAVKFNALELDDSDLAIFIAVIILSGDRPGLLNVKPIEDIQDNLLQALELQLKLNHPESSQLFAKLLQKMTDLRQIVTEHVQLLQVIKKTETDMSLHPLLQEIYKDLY
# Outline: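 HepG2 cells transiently transfected with GAL4-UAS reporter units carrying chimeric NR-Gal4 proteins; 3 nM 6-alpha-fluorotestosterone present. After 24 h dosing, reporter mRNA quantified by RT-PCR and capillary electrophoresis; gain of signal relative to DMSO.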
# [9] = molecular target: GAL4 Transcription Factor (Internal Marker), GAL4 (gene 855828) (UniProt P04386); test: ATG_GAL4_XSP1: Attagene TRANS-FACTORIAL Multi-Species (XSP1) HepG2 Assay for GAL4 Transcription Factor (Internal Marker) (AID 2283789)
# GAL4 Transcription Factor (Internal Marker), GAL4 (gene 855828), sequence (P04386 whole entry, looked up, the tested form may be a part): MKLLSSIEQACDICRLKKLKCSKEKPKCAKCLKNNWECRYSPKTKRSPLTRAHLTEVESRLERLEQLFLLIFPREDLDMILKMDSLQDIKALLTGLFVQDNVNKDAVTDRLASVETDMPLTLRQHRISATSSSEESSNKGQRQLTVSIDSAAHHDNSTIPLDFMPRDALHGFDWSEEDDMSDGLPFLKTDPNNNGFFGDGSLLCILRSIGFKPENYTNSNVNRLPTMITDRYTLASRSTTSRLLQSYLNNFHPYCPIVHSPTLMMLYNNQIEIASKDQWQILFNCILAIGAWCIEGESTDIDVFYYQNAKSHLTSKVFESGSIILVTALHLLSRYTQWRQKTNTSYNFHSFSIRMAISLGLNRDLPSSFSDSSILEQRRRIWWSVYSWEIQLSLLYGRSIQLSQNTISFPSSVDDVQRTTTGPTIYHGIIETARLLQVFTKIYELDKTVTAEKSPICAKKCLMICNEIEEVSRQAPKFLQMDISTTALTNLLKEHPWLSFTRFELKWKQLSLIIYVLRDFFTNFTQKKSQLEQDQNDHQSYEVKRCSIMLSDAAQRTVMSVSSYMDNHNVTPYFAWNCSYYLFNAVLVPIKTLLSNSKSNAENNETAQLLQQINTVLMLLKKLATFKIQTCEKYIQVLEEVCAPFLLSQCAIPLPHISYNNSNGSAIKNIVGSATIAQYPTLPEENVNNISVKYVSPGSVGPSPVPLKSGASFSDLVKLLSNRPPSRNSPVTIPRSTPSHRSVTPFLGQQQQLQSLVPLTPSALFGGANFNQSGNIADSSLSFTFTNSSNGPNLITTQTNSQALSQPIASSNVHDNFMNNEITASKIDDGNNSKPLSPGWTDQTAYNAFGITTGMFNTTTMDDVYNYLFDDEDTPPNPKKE
# Outline: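 HepG2 cells transiently transfected with multiplexed GAL4-UAS reporter units were exposed for 24 h with 3 nM 6-alpha-fluorotestosterone present. Reporter mRNA was quantified by RT-PCR, FAM labelling, HpaI digestion and capillary electrophoresis; background-control readout, gain-of-signal versus DMSO.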
structure (smiles),measurement,setting,value
CC(C)c1cccc(C(C)C)c1O,outcome,AR (gene 367),inactive
Cc1ccc2ccccc2c1C,AC50,AR (gene 367),16.6 µM (active)
CCC1(c2ccc(N)cc2)CCC(=O)NC1=O (configuration not stated),outcome,AR (gene 367),inactive
COP(=S)(OC)Oc1ccc(Sc2ccc(OP(=S)(OC)OC)cc2)cc1,outcome,AR (gene 367),inactive
CC(C)(C)CC(C)(C)c1ccc(O)cc1,AC50,[1],2.74 µM (active)
same,outcome,[2],inactive
same,outcome,[3],inactive
same,outcome,[4],inactive
same,outcome,[5],inactive
same,outcome,[6],inactive
CC(C)(C)c1cc(O)ccc1O,outcome,[2],inactive
same,outcome,[3],inactive
same,outcome,[6],inactive
same,AC50,[7],14.9 µM (active)
CC(C)(c1ccc(OCC2CO2)cc1)c1ccc(OCC2CO2)cc1 (configuration not stated),outcome,AR (gene 367),inactive
CCC(=O)C(CC(C)N(C)C)(c1ccccc1)c1ccccc1 (configuration not stated),AC50,AR (gene 367),28.2 µM (active)
O=c1[nH]c(=O)[nH]c(=O)[nH]1,outcome,AR (gene 367),inactive
CC1(C)CCC(Cc2ccc(Cl)cc2)C1(O)Cn1cncn1 (configuration not stated),outcome,[2],inactive
same,outcome,[3],inactive
same,outcome,[5],inactive
same,outcome,[8],inactive
same,outcome,[6],inactive
same,AC50,[7],78.6 µM (active)
COP(=O)(OC)OC,outcome,AR (gene 367),inactive
CCOP(=S)(OCC)Oc1nc(Cl)c(Cl)cc1Cl,AC50,AR (gene 367),74.9 µM (active)
C[C@]12CCC(=O)C[C@@H]1CC[C@@H]1[C@@H]2CC[C@]2(C)[C@@H](O)CC[C@@H]12,outcome,[1],inactive
same,outcome,[4],inactive
same,outcome,[5],inactive
CC12CC1(C)C(=O)N(c1cc(Cl)cc(Cl)c1)C2=O (configuration not stated),AC50,AR (gene 367),78.4 µM (active)
same,outcome,[1],inactive
same,outcome,[9],inactive
same,outcome,[2],inactive
same,outcome,[3],inactive
same,outcome,[8],inactive
same,AC50,[7],39.2 µM (active)
O=[N+]([O-])c1ccc(O)c([N+](=O)[O-])c1,AC50,AR (gene 367),50 µM (active)
Cc1ccccc1C(=O)Nc1cccc(OC(C)C)c1,outcome,AR (gene 367),inactive
ClC1(Cl)C2(Cl)C3(Cl)C4(Cl)C(Cl)(Cl)C5(Cl)C3(Cl)C1(Cl)C5(Cl)C24Cl (configuration not stated),outcome,AR (gene 367),inactive
CC(=O)[O][Hg][c]1ccccc1,AC50,AR (gene 367),1.21 µM (active)
O=C1C2(Cl)C3(Cl)C4(Cl)C(Cl)(Cl)C5(Cl)C3(Cl)C1(Cl)C5(Cl)C24Cl (configuration not stated),AC50,AR (gene 367),7.92 µM (active)
same,outcome,[2],inactive
same,outcome,[3],inactive
c1cc[c]([Hg][c]2ccccc2)cc1,AC50,AR (gene 367),21.9 µM (active)
CCN1CCC2(CC1)COc1cc3c(cc12)N(C(=O)c1ccc(-c2ccc(-c4nnc(C)o4)cc2C)cc1)CC3,AC50,AR (gene 367),8.66 µM (active)
C[C@H]1CCCC(=O)CCC/C=C/c2cc(O)cc(O)c2C(=O)O1,AC50,AR (gene 367),13.9 µM (active)
COP(=O)(OC)O/C(=C\Cl)c1cc(Cl)c(Cl)cc1Cl,outcome,AR (gene 367),inactive
same,outcome,[2],inactive
same,outcome,[3],inactive
same,AC50,[8],14 µM (active)
same,outcome,[6],inactive
same,AC50,[7],32.3 µM (active)
Clc1ccc(COC(Cn2ccnc2)c2ccc(Cl)cc2Cl)cc1 (configuration not stated),AC50,AR (gene 367),8.61 µM (active)
